# Experimental data: PubChem BioAssay (NCATS)
# Active and inactive are the calls of the source. The call rests on the fitted dose curve; in most records, active means well fitted curve in the direction sought with a large enough effect; inconclusive means small, poorly fitted or top-dose-only effect, or another doubt; inactive means no such curve, though single readings can be large or run the other way.
# Target: Alpha-galactosidase (Coffea arabica) (UniProt Q42656)
# Assay: Counterscreen for Glucocerebrosidase Inhibitors: qHTS Assay for Coffee Bean alpha-Galactosidase at pH 4.5 (AID 957)
# Details: purified coffee bean alpha-galactosidase, fluorogenic substrate; series mostly up to 76.9 µM
# In short: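 Green coffee bean enzyme (2 nM final) was incubated with compounds (0.7 nM to 77 uM) and 4-methylumbelliferyl alpha-D-galactopyranoside (80 uM final) in 50 mM citric acid, 0.005% Tween-20, pH 4.5, 20 min at room temperature; AC50 from Hill fits.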
# Alpha-galactosidase (Coffea arabica), sequence (Q42656 whole entry, looked up): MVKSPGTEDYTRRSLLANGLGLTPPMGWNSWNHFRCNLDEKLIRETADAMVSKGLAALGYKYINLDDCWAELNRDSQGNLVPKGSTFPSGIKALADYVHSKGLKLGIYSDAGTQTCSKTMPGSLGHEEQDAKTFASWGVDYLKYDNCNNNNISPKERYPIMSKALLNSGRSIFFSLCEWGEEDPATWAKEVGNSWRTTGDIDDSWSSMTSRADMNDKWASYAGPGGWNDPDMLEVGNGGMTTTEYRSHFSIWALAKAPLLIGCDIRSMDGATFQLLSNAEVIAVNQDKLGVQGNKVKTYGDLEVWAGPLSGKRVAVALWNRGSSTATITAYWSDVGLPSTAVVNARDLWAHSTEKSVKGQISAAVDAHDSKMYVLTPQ
row,Compound,outcome
1,OCCN1CCN(CCCN2c3ccccc3C=Cc3ccccc32)CC1,inactive
2,C[C@]12CC[C@@H]3c4ccc(O)cc4CC[C@H]3[C@@H]1CCC2=O,inactive
3,Cc1nc2sccn2c(=O)c1CCN1CCC(=C(c2ccc(F)cc2)c2ccc(F)cc2)CC1,inactive
4,CCc1cccc2c3c([nH]c12)C(CC)(CC(=O)O)OCC3 (stereo not drawn),inactive
5,C[n+]1cc2c3c(ccc2c2ccc4cc5c(cc4c21)OCO5)OCO3,inactive
6,CN(C(=O)CCCOc1ccc2[nH]c(=O)ccc2c1)C1CCCCC1,inactive
7,COc1cc(C(=O)OCCCN2CCCN(CCCOC(=O)c3cc(OC)c(OC)c(OC)c3)CC2)cc(OC)c1OC,inactive
8,Nc1c2c(nc3ccccc13)CCCC2,inactive
9,O=C(O)CP(=O)(O)O,inactive
10,Clc1ccccc1C(c1ccccc1)(c1ccccc1)n1ccnc1,inactive
11,C[C@]12CCC(=O)C=C1CC[C@@H]1[C@@H]2CC[C@@]2(C)[C@H]1CC[C@]2(O)C(=O)CO,inactive
12,Oc1ccc(O)cc1,inactive
13,COCC(=O)O[C@]1(CCN(C)CCCc2nc3ccccc3[nH]2)CCc2cc(F)ccc2[C@@H]1C(C)C,inactive
14,O=C(CCNNC(=O)c1ccncc1)NCc1ccccc1,inactive
15,O=C(O)CCc1nc(-c2ccccc2)c(-c2ccccc2)o1,inactive
16,O=C(CCCN1CCC(O)(c2cccc(C(F)(F)F)c2)CC1)c1ccc(F)cc1,inactive
17,COc1nc(C)nc(Cl)c1NC1=NCCN1,inactive

row,Compound,outcome
1,C[N+](C)(C)CCOC(=O)CCC(=O)OCC[N+](C)(C)C,inactive
2,OC(CN1CCC(Cc2ccc(F)cc2)CC1)c1ccc(Cl)cc1 (stereo not drawn),inactive
3,CN(C)CCOC(c1ccccc1)c1ccccc1,inactive
4,NC(N)=NC(=O)c1nc(Cl)c(N)nc1N,inactive
5,C(=C\c1ccccc1)/CN1CCN(C(c2ccccc2)c2ccccc2)CC1,inactive
6,NC(N)=NCCC[C@H](N)C(=O)O,inactive
7,Clc1ccc(Cn2c(CN3CCCC3)nc3ccccc32)cc1,inactive
8,C[C@]12CCC(=O)C=C1CC[C@@H]1[C@@H]2[C@@H](O)C[C@@]2(C)[C@H]1CC[C@]2(O)C(=O)CO,inactive
9,NCCc1ccc(O)c(O)c1,inactive
10,C[C@]12CCC(=O)C=C1CC[C@@H]1[C@@H]2C(=O)C[C@@]2(C)[C@H]1CC[C@]2(O)C(=O)CO,inactive
11,c1cnc(N2CCN(Cc3ccc4c(c3)OCO4)CC2)nc1,inactive
12,C#CCN(C)Cc1ccccc1,inactive
13,CCN(CC)CCOCCOC(=O)C1(c2ccccc2)CCCC1,inactive
14,CN1CCC(=C2c3ccccc3CC(=O)c3sccc32)CC1,inactive
15,Cn1cnc2c1c(=O)[nH]c(=O)n2C,inactive
16,CCCC(C(=O)OCCN(CC)CC)(c1ccccc1)c1ccccc1,inactive
